Laboratory results taken from the supplement of paper PMC8728848.
Shown is part of a subset that was picked to be rich in the strongest signals.

Experiments:
Assay in all cases: glycan array binding signal (z-score within array); higher = stronger binding
Settings in all cases: glycan notation: IUPAC condensed, linker removed
Fuc(a1-2)Gal = target: Fuc(a1-2)Gal
Summary of the method: (§1)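 The binding signal is a Z-score computed within each array. Data were drawn from 3228 arrays in the Consortium for Functional Glycomics database, restricted to those with a known protein sequence. Scores were averaged over arrays of the same protein sequence at different concentrations or buffers, and over linkers, and negative values can be taken as non-binding.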

[1] = target: Fuc(a1-2)Gal(b1-4)GlcNAc(b1-3)GalNAc
Summary of the method: as §1

[2] = target: Fuc(a1-2)Gal(b1-4)[Fuc(a1-3)]GlcNAc
Summary of the method: as §1

[3] = target: Fuc(a1-2)[Gal(a1-3)]Gal(b1-3)GlcNAc(b1-6)GalNAc
Summary of the method: as §1

[4] = target: Fuc(a1-2)[GalNAc(a1-3)]Gal(b1-3)GlcNAc(b1-2)Man(a1-3)[Fuc(a1-2)[GalNAc(a1-3)]Gal(b1-3)GlcNAc(b1-2)Man(a1-6)]Man(b1-4)GlcNAc(b1-4)GlcNAc
Summary of the method: as §1

[5] = target: Fuc(a1-2)[GalNAc(a1-3)]Gal(b1-4)GlcNAc(b1-2)Man(a1-3)[Fuc(a1-2)[GalNAc(a1-3)]Gal(b1-4)GlcNAc(b1-2)Man(a1-6)]Man(b1-4)GlcNAc(b1-4)GlcNAc
Summary of the method: as §1

[6] = target: Fuc(a1-2)[GalNAc(a1-3)]Gal(b1-4)GlcNAc(b1-3)Gal(b1-4)GlcNAc(b1-3)Gal(b1-4)GlcNAc
Summary of the method: as §1

[7] = target: Fuc(a1-2)[GalNAc(a1-3)]Gal(b1-4)[Fuc(a1-3)]GlcNAc
Summary of the method: as §1

Fuc(a1-3)GlcNAc = target: Fuc(a1-3)GlcNAc
Summary of the method: as §1

[8] = target: Fuc(a1-3)[Gal(b1-4)]GlcNAc(b1-3)GalNAc
Summary of the method: as §1

[9] = target: Fuc(a1-3)[Gal3S(b1-4)]GlcNAc
Summary of the method: as §1

[10] = target: Fuc(a1-3)[GalNAc(b1-4)]GlcNAc
Summary of the method: as §1

[11] = target: Gal(a1-3)Gal(b1-3)GlcNAc(b1-3)GalNAc
Summary of the method: as §1

[12] = target: Gal(a1-3)[Gal(a1-4)]Gal(b1-4)GlcNAc
Summary of the method: as §1

Gal(b1-3)Gal = target: Gal(b1-3)Gal
Summary of the method: as §1

Gal(b1-3)GlcNAc(b1-2)Man = target: Gal(b1-3)GlcNAc(b1-2)Man
Summary of the method: as §1

[13] = target: Gal(b1-3)GlcNAc(b1-2)Man(a1-3)[Gal(b1-3)GlcNAc(b1-2)Man(a1-6)]Man(b1-4)GlcNAc(b1-4)GlcNAc
Summary of the method: as §1

[14] = target: Gal(b1-3)GlcNAc(b1-3)Gal(b1-3)GlcNAc
Summary of the method: as §1

[15] = target: Gal(b1-3)[Fuc(a1-4)]GlcNAc(b1-3)Gal(b1-3)[Fuc(a1-4)]GlcNAc
Summary of the method: as §1

[16] = target: Gal(b1-4)GlcNAc(b1-2)Man(a1-3)[Gal(b1-4)GlcNAc(b1-2)Man(a1-6)]Man(b1-4)GlcNAc(b1-4)GlcNAc
Summary of the method: as §1

[17] = target: Gal(b1-4)GlcNAc(b1-2)[Gal(b1-4)GlcNAc(b1-6)]Man(a1-6)[Gal(b1-4)GlcNAc(b1-2)Man(a1-3)]Man(b1-4)GlcNAc(b1-4)[Fuc(a1-6)]GlcNAc
Summary of the method: as §1

[18] = target: Gal(b1-4)GlcNAc(b1-3)Gal(b1-4)GlcNAc
Summary of the method: as §1

[19] = target: Gal(b1-4)GlcNAc(b1-3)Gal(b1-4)GlcNAc(b1-3)Gal(b1-4)GlcNAc
Summary of the method: as §1

[20] = target: Gal(b1-4)GlcNAc(b1-3)Gal(b1-4)GlcNAc(b1-3)Gal(b1-4)GlcNAc(b1-2)[Gal(b1-4)GlcNAc(b1-3)Gal(b1-4)GlcNAc(b1-3)Gal(b1-4)GlcNAc(b1-6)]Man(a1-6)[Gal(b1-4)GlcNAc(b1-3)Gal(b1-4)GlcNAc(b1-3)Gal(b1-4)GlcNAc(b1-2)Man(a1-3)]Man(b1-4)GlcNAc(b1-4)[Fuc(a1-6)]GlcNAc
Summary of the method: as §1

[21] = target: Gal(b1-4)GlcNAc(b1-3)Gal(b1-4)GlcNAc(b1-3)Gal(b1-4)GlcNAc(b1-3)Gal(b1-4)GlcNAc(b1-3)Gal(b1-4)GlcNAc(b1-2)Man(a1-3)[Gal(b1-4)GlcNAc(b1-3)Gal(b1-4)GlcNAc(b1-3)Gal(b1-4)GlcNAc(b1-3)Gal(b1-4)GlcNAc(b1-3)Gal(b1-4)GlcNAc(b1-2)Man(a1-6)]Man(b1-4)GlcNAc(b1-4)GlcNAc
Summary of the method: as §1

[22] = target: Gal(b1-4)GlcNAc(b1-3)[Gal(b1-4)GlcNAc(b1-6)]Gal(b1-4)GlcNAc
Summary of the method: as §1

Gal(b1-4)GlcNAc6P = target: Gal(b1-4)GlcNAc6P
Summary of the method: as §1

Gal(b1-6)Gal = target: Gal(b1-6)Gal
Summary of the method: as §1

Gal6S(b1-3)GlcNAc = target: Gal6S(b1-3)GlcNAc
Summary of the method: as §1

Gal6S(b1-3)GlcNAc6S = target: Gal6S(b1-3)GlcNAc6S
Summary of the method: as §1

Glc(a1-6)Glc(a1-6)Glc = target: Glc(a1-6)Glc(a1-6)Glc
Summary of the method: as §1

GlcA(b1-6)Gal = target: GlcA(b1-6)Gal
Summary of the method: as §1

[23] = target: GlcA3S(b1-3)Gal(b1-4)GlcNAc(b1-2)Man
Summary of the method: as §1

[24] = target: GlcNAc(b1-2)Man(a1-3)[GlcNAc(b1-2)Man(a1-6)]Man(b1-4)GlcNAc(b1-4)[Fuc(a1-6)]GlcNAc
Summary of the method: as §1

[25] = target: GlcNAc(b1-2)[GlcNAc(b1-4)]Man(a1-3)[GlcNAc(b1-2)Man(a1-6)]Man(b1-4)GlcNAc(b1-4)GlcNAc
Summary of the method: as §1

[26] = target: GlcNAc(b1-3)[GlcNAc(b1-6)]Gal(b1-4)GlcNAc
Summary of the method: as §1

[27] = target: GlcNAc(b1-3)[GlcNAc(b1-6)]GalNAc
Summary of the method: as §1

GlcNAc(b1-6)GalNAc = target: GlcNAc(b1-6)GalNAc
Summary of the method: as §1

[28] = target: Neu5Ac(a2-3)Gal(b1-3)GalNAc(b1-3)Gal(a1-4)Gal(b1-4)Glc
Summary of the method: as §1

[29] = target: Neu5Ac(a2-3)Gal(b1-3)GlcNAc(b1-2)Man
Summary of the method: as §1

[30] = target: Neu5Ac(a2-3)Gal(b1-4)GlcNAc(b1-2)Man(a1-3)[Neu5Ac(a2-6)Gal(b1-4)GlcNAc(b1-2)Man(a1-6)]Man(b1-4)GlcNAc(b1-4)GlcNAc
Summary of the method: as §1

[31] = target: Neu5Ac(a2-3)Gal(b1-4)GlcNAc(b1-2)[Neu5Ac(a2-3)Gal(b1-4)GlcNAc(b1-4)]Man(a1-3)[GlcNAc(b1-4)][Neu5Ac(a2-3)Gal(b1-4)GlcNAc(b1-2)[Neu5Ac(a2-3)Gal(b1-4)GlcNAc(b1-6)]Man(a1-6)]Man(b1-4)GlcNAc(b1-4)GlcNAc
Summary of the method: as §1

[32] = target: Neu5Ac(a2-3)Gal(b1-4)GlcNAc(b1-2)[Neu5Ac(a2-3)Gal(b1-4)GlcNAc(b1-4)]Man(a1-3)[GlcNAc(b1-4)][Neu5Ac(a2-3)Gal(b1-4)GlcNAc(b1-4)Man(a1-6)]Man(b1-4)GlcNAc(b1-4)GlcNAc
Summary of the method: as §1

[33] = target: Neu5Ac(a2-3)Gal(b1-4)GlcNAc(b1-3)Gal(b1-4)[Fuc(a1-3)]GlcNAc
Summary of the method: as §1

[34] = target: Neu5Ac(a2-6)Gal(b1-4)GlcNAc(b1-3)Gal(b1-3)GlcNAc
Summary of the method: as §1

[35] = target: Neu5Ac(a2-6)Gal(b1-4)GlcNAc(b1-3)Gal(b1-4)GlcNAc(b1-2)Man(a1-3)[Neu5Ac(a2-6)Gal(b1-4)GlcNAc(b1-3)Gal(b1-4)GlcNAc(b1-2)Man(a1-6)]GalNAc
Summary of the method: as §1

[36] = target: Neu5Ac(a2-6)Gal(b1-4)GlcNAc(b1-3)Gal(b1-4)GlcNAc(b1-6)[Gal(b1-3)]GalNAc
Summary of the method: as §1

[37] = target: Neu5Ac(a2-6)Gal(b1-4)GlcNAc(b1-3)[Neu5Ac(a2-6)Gal(b1-4)GlcNAc(b1-6)]GalNAc
Summary of the method: as §1

[38] = target: Neu5Ac(a2-6)Gal(b1-4)GlcNAc(b1-6)[Gal(b1-3)]GalNAc
Summary of the method: as §1

[39] = target: Neu5Ac(a2-8)Neu5Ac(a2-3)[GalNAc(b1-4)]Gal(b1-4)Glc
Summary of the method: as §1

[40] = target: Neu5Ac(b2-6)Gal(b1-4)GlcNAc
Summary of the method: as §1

B1: Clec18A (Homo sapiens) (protein)
chain: PFHTCDLRIDGDCFMVSSEADTYYRARMKCQRKGGVLAQIKRQKVQDILAFYLGRLETTNEVIDSDFETRNFWIGLTYKTAKDSFRWATGEHQAFTSFAFGQPDNHGFGNCVELQASAAFNWNDQRCKTRNRYICQ
glycan array binding signal (z-score) (Fuc(a1-2)Gal): -0.536
glycan array binding signal (z-score) [1]: -0.366
glycan array binding signal (z-score) [2]: -0.32
glycan array binding signal (z-score) [3]: 1.74
glycan array binding signal (z-score) [4]: -0.538
glycan array binding signal (z-score) [5]: 4.62
glycan array binding signal (z-score) [6]: -0.814
glycan array binding signal (z-score) [7]: -0.083
glycan array binding signal (z-score) (Fuc(a1-3)GlcNAc): -0.783
glycan array binding signal (z-score) [8]: -0.458
glycan array binding signal (z-score) [9]: 0.178
glycan array binding signal (z-score) [10]: 0.38
glycan array binding signal (z-score) [11]: -0.324
glycan array binding signal (z-score) [12]: 2.29
glycan array binding signal (z-score) (Gal(b1-3)Gal): -0.801
glycan array binding signal (z-score) (Gal(b1-3)GlcNAc(b1-2)Man): -0.886
glycan array binding signal (z-score) [13]: 0.56
glycan array binding signal (z-score) [14]: 4.51
glycan array binding signal (z-score) [15]: 0.734
glycan array binding signal (z-score) [16]: 1.15
glycan array binding signal (z-score) [17]: 3.1
glycan array binding signal (z-score) [18]: 3.23
glycan array binding signal (z-score) [19]: 0.45
glycan array binding signal (z-score) [20]: 3.83
glycan array binding signal (z-score) [21]: 0.263
glycan array binding signal (z-score) [22]: 0.596
glycan array binding signal (z-score) (Gal(b1-4)GlcNAc6P): 0.093
glycan array binding signal (z-score) (Gal(b1-6)Gal): 3
glycan array binding signal (z-score) (Gal6S(b1-3)GlcNAc): 3.79
glycan array binding signal (z-score) (Gal6S(b1-3)GlcNAc6S): -0.347
glycan array binding signal (z-score) (Glc(a1-6)Glc(a1-6)Glc): -0.771
glycan array binding signal (z-score) (GlcA(b1-6)Gal): 8.1
glycan array binding signal (z-score) [23]: -0.619
glycan array binding signal (z-score) [24]: -0.289
glycan array binding signal (z-score) [25]: -0.935
glycan array binding signal (z-score) [26]: -0.673
glycan array binding signal (z-score) [27]: -0.327
glycan array binding signal (z-score) (GlcNAc(b1-6)GalNAc): 0.314
glycan array binding signal (z-score) [28]: 2.87
glycan array binding signal (z-score) [29]: 1.04
glycan array binding signal (z-score) [30]: -0.398
glycan array binding signal (z-score) [31]: -0.652
glycan array binding signal (z-score) [32]: -0.566
glycan array binding signal (z-score) [33]: -0.342
glycan array binding signal (z-score) [34]: -0.391
glycan array binding signal (z-score) [35]: -0.045
glycan array binding signal (z-score) [36]: 0.884
glycan array binding signal (z-score) [37]: 3.01
glycan array binding signal (z-score) [38]: 1.17
glycan array binding signal (z-score) [39]: 4.6
glycan array binding signal (z-score) [40]: 0.965
